From PubChem BioAssay AID1032 (The Scripps Research Institute Molecular Screening Center, 2008)
Out of some 200,000 compounds screened, about 670 (0.34%) were called active. Rule as the data show it: active = activation above about 22%; inactive = the rest. This excerpt belongs to a sample that is enriched for actives.

These molecules were tested against Peroxisome proliferator-activated receptor gamma (Homo sapiens) (UniProt P37231) (assay: agonists of PPARg-SRC-2 recruitment, primary screen, biochemical, HTS (AID 1032;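 also: 0% = vehicle and 100% = reference agonist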)). Settings: PPARgamma LBD-SRC-2 recruitment, at 8 µM, hits give high values.
Peroxisome proliferator-activated receptor gamma (Homo sapiens), sequence (P37231 whole entry, looked up, the tested form may be a part): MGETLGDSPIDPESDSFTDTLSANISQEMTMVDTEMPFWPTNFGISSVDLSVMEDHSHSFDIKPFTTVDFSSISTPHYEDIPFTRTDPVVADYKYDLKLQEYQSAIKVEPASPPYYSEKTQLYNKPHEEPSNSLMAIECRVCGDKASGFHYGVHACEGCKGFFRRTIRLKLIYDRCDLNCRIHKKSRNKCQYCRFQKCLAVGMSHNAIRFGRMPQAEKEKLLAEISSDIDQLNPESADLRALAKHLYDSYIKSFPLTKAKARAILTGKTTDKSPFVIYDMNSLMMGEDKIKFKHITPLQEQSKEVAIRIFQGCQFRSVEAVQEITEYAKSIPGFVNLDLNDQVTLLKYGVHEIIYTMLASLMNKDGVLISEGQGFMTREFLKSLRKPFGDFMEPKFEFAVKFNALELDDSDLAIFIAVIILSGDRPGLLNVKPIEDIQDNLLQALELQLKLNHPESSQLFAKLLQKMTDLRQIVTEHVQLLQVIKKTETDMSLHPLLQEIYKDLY

activation, active:
Fc1ccc(COc2cccc(-c3n[nH]c(=S)o3)c2)cc1 44.9%
CC(=O)c1ccc(S(=O)(=O)N2CCN(c3nc4c(C)c(C)ccc4cc3C#N)CC2)cc1 32%
CCc1c(-c2ccccc2)nc(N)c(C#N)c1-c1cccs1 23.2%
O=C(CSc1ccsc1[N+](=O)[O-])N1CCCCC1 22%
CN(C)c1ccc(N/C=C/C(=O)C(F)(F)F)cc1 39.6%
Cn1c(=O)cc(SCC(=O)N2CCN(C(=O)c3ccco3)CC2)c2ccccc21 40.5%
OCC1(CCc2ccccc2)CCN(Cc2ccc3nsnc3c2)CC1 39.5%
Cc1cccc2cc(CN(Cc3ccc4c(c3)OCO4)Cc3nnnn3C3CCCC3)c(=O)[nH]c12 27.4%
CC(=O)c1sc2nc(SCC(=O)N3CCCCC3)[nH]c(=O)c2c1C 27.8%
Cc1ccccc1-c1n[nH]c(=S)n1/N=C/c1ccc(-c2ccccc2Br)o1 40.9%
COc1cc(SC#N)ccc1N=Cc1c(C)[nH]n(-c2ccc(C)cc2)c1=O 27.6%
COC(=O)c1[nH]c2ccc(Br)cc2c1NC(=O)Oc1ccccc1 30%
Cn1c(-c2sc3cc(C(F)(F)F)cnc3c2-c2ccccc2)n[nH]c1=S 49.1%
O=C(O)Cc1sc(-c2ccccc2)nc1-c1cccs1 34.7%

activation, inactive:
CC(C)NC(=O)CSc1ccccc1C(=O)NCc1ccc2c(c1)OCO2 -4.93%
O=C(CN(C(=O)c1csnn1)c1cccc(F)c1)NCc1ccc(F)cc1 -2.69%
Cc1ccc(CNC(=O)CC2Sc3ccccc3NC2=O)cc1 (centres undefined) 0.66%
Cc1cc(C(=O)CC#N)c(C)n1-c1c(C)n(C)n(-c2ccccc2)c1=O 3.36%
COc1cccc2c1OCC(CN1CCN(C3CCCCC3)C(CCO)C1)=C2 (centres undefined) 1.05%
O=C(CSCc1ccc(Cl)cc1)N1CCCCC1 7.59%
COC(C(=O)Nc1ccc(S(=O)(=O)Nc2ccc(C)c(C)c2)cc1)c1ccccc1 (centres undefined) -10.9%
CCOC(=O)N1CCC(=NNC(N)=O)CC1 3.39%
CCC(c1nnnn1C1CCCC1)N(Cc1cccs1)Cc1cc2cccc(C)c2[nH]c1=O (centres undefined) 7.3%
CCN(CC)N=Nc1cccc(NC(C)=O)c1 6.74%
COc1cc(C(=S)N2CCOCC2)ccc1O 5.98%
COCCNC(=O)Cn1cc(C(=O)c2cccs2)c2ccccc21 -7.11%
CSc1ccccc1C(=O)NCc1ccccc1 -5.42%
COc1cc2c(cc1OC)CC1(CCCCC1)N=C2 0.25%
COc1ccc(NC(=O)CN(C)CC(=O)Nc2cccc(C(F)(F)F)c2)cc1 -2.86%
CN1CCN(CCC(=O)N/N=C/C=C2\N(C)c3ccccc3C2(C)C)CC1 10%
O=C(CSCc1cccs1)N1CCCC1 -3.94%
Cn1c(N)cc(-c2ccc(F)cc2)c(C#N)c1=O 1.85%
Cn1c(CO)cnc1SCc1ccccc1 5.35%
Cc1c(CN2CCC(CO)(CCOc3ccccc3)CC2)[nH]c2ccc(Cl)cc12 3.77%
O=C1CN(C(=O)CN2C(=O)NC3(CCCCC3)C2=O)c2ccccc2N1 -3.02%
Cc1cccc(-c2ncc(CN3CCC(CO)(CCCc4ccccc4)CC3)cn2)c1 5%
CC1CCN(C(=S)NC2CC3CCC2C3)CC1 (centres undefined) -1.7%
CC(=O)NC(Cc1ccc(F)c(F)c1)C(=O)NC1CCN(C(=O)c2ccc(C)cc2)CC1 (centres undefined) -0.89%
O=C(Nc1ccc([N+](=O)[O-])cc1)C1CC12CCC2 (centres undefined) 18.1%
O=C1OC(/C=C/c2ccccc2)=NC/1=C/c1ccco1 8.63%
Cc1cc(C)nc(NC(=O)c2cccc([N+](=O)[O-])c2)c1 -5.12%
O=C(CNC(=O)COc1ccccc1)NCCc1ccccn1 -3%
CC(=O)Oc1ccc2c(C)c(CC(C)O)c(=O)oc2c1 (centres undefined) -8.79%
CCC(C)(C)NC(=O)c1cc([N+](=O)[O-])ccc1N1CCCCC1 0.23%
Cc1nc(-c2ccccc2)sc1C(=O)/C=C/c1ccccc1 13.4%
COCCNC(=O)c1ccc(N2CCC3(CC2)OCCO3)c([N+](=O)[O-])c1 -6.47%
O=C(Cc1ccccc1)N1CCN(S(=O)(=O)c2ccc([N+](=O)[O-])cc2)CC1 7.91%
O=C(/C=C/Nc1ccccc1OC(F)(F)F)C(F)(F)F 1.89%
COc1ccc(/C(O)=C2\C(=O)C(=O)N(Cc3ccco3)C2c2ccc(OC)cc2OC)cc1 (centres undefined) 3.94%
CCOC(=O)N1CCC(NC(=O)COc2cc(=O)n(C)c3ccccc23)CC1 -4.54%
c1ccc(COc2nsnc2N2CCOCC2)cc1 7.85%
O=c1oc(/C=C/c2ccccc2)nc2ccccc12 -0.23%
NC(=O)COc1ccc(C23CC4CC(CC(C4)C2)C3)cc1 13.6%
O=C(/C=C/c1ccc(Cl)cc1Cl)NCc1ccco1 -0.42%
CN(C)c1ccnc(Oc2ccc(F)cc2)c1C#N 7.04%
Cc1ccc(S(=O)(=O)NC(C(=O)N2CCOCCOCCOCCOCC2)c2ccccc2)cc1 (centres undefined) 6.3%
COc1ccc(Cl)cc1C(=O)NCc1cn(C)nc1C 8.12%
Oc1oc(-c2ccccc2Br)nc1/C=N/c1ccccn1 7.3%
C#CCOCCOCCOCCNc1nc(N2CCN(C(=O)C(Cc3ccc(O)cc3)n3cc(C(N)CC(C)C)nn3)CC2)nc(N2CCN(C(=O)C(Cc3ccc(O)cc3)n3cc(C(N)C(C)CC)nn3)CC2)n1 (centres undefined) -8.91%
COC(=O)c1[nH]c2ccccc2c1NS(=O)(=O)c1ccc(OC)cc1OC 13.7%
O=C(CSc1ncnc2c1nnn2Cc1ccc(F)cc1)NC1CCCC1 11.8%
O=C(c1ccc(F)cc1)N1CCC(n2nnc3ccccc32)CC1 -10.4%
CCC(C)(C)NC(=O)C(c1cccc(OC)c1OC)N(CC(C)C)C(=O)CCC(=O)Nc1cc(C)on1 (centres undefined) 7.07%
O=C(NNc1ccccc1Cl)C(O)(c1cccc(C(F)(F)F)c1)c1cccc(C(F)(F)F)c1 17.2%
CC(=O)n1c(C=Nc2ccccc2)c(O)c2ccccc21 18.1%
CCOC(=O)N1CCN(C(=O)CSc2nc(C)nc3c2c(=O)n(C)c(=O)n3C)CC1 -8.15%
O=C(CS(=O)(=O)c1ccccc1)Nc1ccc(S(=O)(=O)Nc2ccccn2)cc1 -6.08%
COCCn1c(SCC(=O)Nc2ccc3c(c2)CCC3)nc2ccccc2c1=O -3.24%
CCN(CC)CCCNC(=O)c1cc(-c2cccc(Cl)c2)on1 0.37%
CC1CC(C)CN(C(=O)CSc2ccsc2[N+](=O)[O-])C1 (centres undefined) 0.24%
CN(C)c1nccc(NCc2ccccc2)c1C#N 9.56%
COc1ccc(O[C@H]2C=C[C@@H](c3ccccc3)O[C@@H]2CO/N=C/C[C@@H]2C=C[C@H](OC(C)=O)[C@@H](COC(C)=O)O2)cc1 1.19%
O=C(NC(=S)Nc1cc(C(F)(F)F)ccc1N1CCOCC1)c1ccc(-c2cccc(Cl)c2)o1 2.85%
COc1ccccc1C1/C(=C(/O)c2ccc(C)cc2)C(=O)C(=O)N1Cc1ccco1 (centres undefined) -3.88%
CCC(CC)C(=O)Nc1ccc(S(=O)(=O)Nc2nccs2)cc1 -6.57%
Cc1n[nH]c(=O)nc1N/N=C/c1cccs1 3.35%
COc1cccc(/C=C2\SC(=N)N(c3ccc(F)cc3)C2=O)c1 3.36%
COCC(=O)Nc1ccc(Br)cc1 0.8%
CC(CC(=O)Nc1ccccc1)n1ccnc1 (centres undefined) 8.08%
CC1=C(C)C(=O)OC(C(C)C2CCC3C4CC=C5CC(OC6OC(COC7OC(CO)C(O)C(O)C7O)C(O)C(O)C6O)CC(O)C5(C)C4CCC23C)C1 (centres undefined) -5.38%
CCC(=O)OCCNc1nc(-c2ccccc2)nc2ccccc12 0.25%
Cc1ccc(-n2[nH]c(C)c(/C=N/N3C(=O)c4cccc5cccc(c45)C3=O)c2=O)cc1 6.04%
Oc1cccc2ccc(/C=C/c3ccc(Br)s3)nc12 -1.88%
COc1cc2c(cc1OC)C(C(C)C)=NC(C)(C)C2 4.08%
C=CCn1c(-c2sc(-c3ccccc3)nc2C)n[nH]c1=S 7.03%
COc1ccc(NC(=S)NC2CCS(=O)(=O)C2)cc1 (centres undefined) 6.88%
COc1cc2c(cc1O)C(SC)=NC(C)(C)C2 1.5%
CCOC(=O)N1CCN(c2cc(C)c([N+](=O)[O-])cc2F)CC1 -3.32%
S=c1[nH]cc(-c2ccc(Cl)cc2)n1-c1ccccc1 0.94%
CCSc1ccccc1C(=O)Nc1ccc2c(c1)OCO2 2.54%
O=C(NCc1ccco1)c1cc(-c2cccnc2)nc2ccc(Cl)cc12 8.92%
Cc1n[nH]c(=S)n1/N=C/c1ccc(Br)o1 6.61%
O=C(COC(=O)c1ccncc1)c1ccccc1 -2.8%
C=CCNC(=O)CSc1nc2sc(C)c(C)c2c(=O)[nH]1 6.77%
